Bioassay records: PubChem, Columbia University Molecular Screening Center
A selection: hits, their analogues and other compounds. The true share with any hit is near 1.5%.
IL1B NFkB inh = inhibitors of IL-1B driven NFkB p65 nuclear import, primary screen, imaging, HUVEC, IL-1B stimulus, high-content imaging. AID 796, 2007. HUVEC IL-1B NFkB p65 nuclear translocation imaging. inhibition, % at 2 µM. 94,000 compounds, 0.43% hits;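 active = inhibition above about 30% together with a positive call from visual inspection of the well image, limit read from the data; inconclusive = inhibition above a set limit but visual check negative; inactive = inhibition not above a set limit, visual check negative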;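 note: nuclear over cytoplasmic p65 intensity ratio measured by imaging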
NFkB transloc pot = enhancers of NFkB p65 translocation in HUVEC – imaging, IL-1B stimulus, high-content imaging, primary screen; HUVEC IL-1B NFkB p65 nuclear translocation imaging; activation, % at 2 µM; 94,000 compounds, 0.3% hits; AID 819, 2007;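 active = activation above 40%, about the mean plus 3 SD, also judged a hit on visual image review; inconclusive = activation above 40% but not a hit on visual review; inactive = activation not above 40% and no visual hit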;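 note: percent activation is computed from the nuclear over cytoplasmic p65 intensity ratio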
HUVEC tox TNFa = cytotoxicity in TNFa-stimulated HUVEC, primary screen, cytotoxicity control for VCAM1 expression modulator project, imaging, Hoechst nuclei count | HUVEC TNFalpha-stimulated, Hoechst cell count | cell count reduction, % at 2 µM | 93,000 compounds, 0.17% hits | AID 848, 2007;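 active = cell count reduction exceeding the screen mean by over 5 SD, scaled to untreated wells per plate, cut at about 78% in these data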;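 note: cells counted after 24 h of TNF alpha exposure following the 1 h pretreatment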
VCAM1 TNFa inh = inhibitors of TNFa-induced VCAM1 expression, primary screen, imaging, HUVEC, TNFa stimulus, immunofluorescence | HUVEC TNFa-induced VCAM-1 immunofluorescence, high-content imaging | inhibition, % at 2 µM | 95,000 compounds, 0.48% hits | AID 802, 2007;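 active = inhibition above the batch mean plus 3 SD, with images confirmed as a hit by eye, cut at about 37% in these data; inconclusive = inhibition above that limit but hit not confirmed in images; inactive = inhibition not above that limit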
HUVEC tox IL1B = cytotoxicity in IL-1B stimulated HUVEC, primary screen, cytotoxicity control for IL-1B NFkB translocation project, imaging, Hoechst nuclear count, IL-1B stimulus; HUVEC cell count loss; cell count reduction, % at 2 µM; 94,000 compounds, 0.41% hits; AID 845, 2007;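 active = cell count reduction more than 3 SD above the screen-wide mean, cut at about 70% in these data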
Each line names hits and unclear results; the compound was inactive in the other large screens.

CSc1cccc(NC(=O)CN(c2cc(C)ccc2C)S(C)(=O)=O)c1	none
COc1ccccc1-c1cn(S(=O)(=O)c2ccc(C)cc2)nc1N	VCAM1 TNFa inh 91
Cc1cnc(NC(=O)c2ccco2)s1	HUVEC tox TNFa 89
O=C(c1cccs1)N1CCN(C(=O)C(c2ccccc2)c2ccccc2)CC1	IL1B NFkB inh 39.5
Cc1noc(C)c1C(=O)OCC(=O)NCCC1=CCCCC1	NFkB transloc pot 114
Cn1cc(/C=N/n2cnc3scc(-c4ccc(Cl)cc4)c3c2=O)c2ccccc21	IL1B NFkB inh 37, VCAM1 TNFa inh 75
CCOc1ccc(-n2nc3c(-n4ncc(C#N)c4N)nnc(C)c3c2C)cc1	none
COc1cccc(NC(=O)CCc2nc(-c3ccccc3F)no2)c1	HUVEC tox IL1B 81.9
COc1ccc(OC2C(=O)N(Cc3ccc4c(c3)OCO4)C2c2sccc2C)cc1 (stereo unspecified)	none
O=C(CS(=O)c1ccc(C(F)(F)F)cc1[N+](=O)[O-])Oc1ccccc1 (stereo unspecified)	VCAM1 TNFa inh 88.0
CCOC(=O)CSc1nnc(Cc2ccccc2)n1CC1CCCO1 (stereo unspecified)	NFkB transloc pot 52
CCOC(=O)c1cnc(SCC(=O)Nc2cc(OC)cc(OC)c2)nc1N	NFkB transloc pot 50
CCOC(=O)C1=C(c2ccccc2)O/C(=C(\C(=O)OC)C(F)(F)F)S1	none
CC1=C([N+](=O)[O-])C(c2ccccc2)C2=C(N1)c1ccccc1C2=O (stereo unspecified)	VCAM1 TNFa inh 44
O=Cc1cc2ccccc2nc1SCc1ccc(Cl)c(Cl)c1	IL1B NFkB inh 33.8, VCAM1 TNFa inh 72.2
N#CCSc1nc2c(c(=O)n1Cc1ccco1)C1(CCCC1)Cc1ccccc1-2	none
O=S(=O)(c1ccc(Cl)cc1)c1snnc1-c1ccccc1	VCAM1 TNFa inh 50
CN(CC(=O)O/N=C(\N)c1ccc([N+](=O)[O-])cc1)S(=O)(=O)c1ccccc1	NFkB transloc pot 50.3
O=C(CCCOc1ccccc1)N1CCCc2ccccc21	IL1B NFkB inh 55
Cn1nc(C(=O)NCC2CCCO2)c2ccccc2c1=O (stereo unspecified)	HUVEC tox TNFa 84, VCAM1 TNFa inh 95
Cc1ccc(-n2ncc3c(N4CCN(c5ccccc5)CC4)ncnc32)c(C)c1	VCAM1 TNFa inh 96 (no result: HUVEC tox TNFa)
COc1cc(NC(=O)C(C)C)ccc1NC(=O)c1ccco1	none
Cc1ccc(S(=O)(=O)NCC(c2ccccc2)N2CCN(CCC#N)CC2)cc1 (stereo unspecified)	none
COc1ccc(-c2nc(C#N)c(NCCCN(C)C)o2)cc1OC	VCAM1 TNFa inh 97
CCC(C)Sc1nc(O)cc(=O)[nH]1 (stereo unspecified)	HUVEC tox TNFa 78
COc1ccc(C(=O)C(CN2CCOCC2)c2ccccc2)cc1 (stereo unspecified)	VCAM1 TNFa inh 51
CCN(CC)S(=O)(=O)c1cc(F)ccc1OC	HUVEC tox IL1B 77.2
O=C(c1cccs1)N1CCN(S(=O)(=O)c2ccccc2)CC1	none
CCNC(=O)CCn1nc(-c2ccc(Cl)cc2)c2ccccc2c1=O	HUVEC tox TNFa 96, VCAM1 TNFa inh 84
CCOC(=O)N1CCC(NC(=O)C2CCN(C(=O)N3CC(C)Oc4ccccc43)CC2)CC1 (stereo unspecified)	none
COc1ccc2o/c(=N\O)c(C(=O)Nc3ccccc3OC)cc2c1	HUVEC tox IL1B 76
COc1cc(NC(=O)c2cc3ccccc3o2)c(OC)cc1Cl	IL1B NFkB inh 100, HUVEC tox IL1B 78
Cn1c(C(=O)NCCCN2CCCCCC2)cc2c(=O)n(C)c3ccccc3c21	none
COc1ccc(NC2c3ncccc3C(=O)N2Cc2ccccc2)c(OC)c1 (stereo unspecified)	HUVEC tox IL1B 90
Cc1c(NC(=O)C(C)Sc2n[nH]c(N)n2)c(=O)n(-c2ccccc2)n1C (stereo unspecified)	none
Cn1nc(-c2ccc(C(=O)O)cc2)c2ccccc2c1=O	none
CCC(=O)NC(Nc1sc2c(c1C(=O)OC)CCN(C)C2)(C(F)(F)F)C(F)(F)F	none
COc1ccc(-c2cc3ccccc3oc2=O)cc1NC(=O)c1ccc([N+](=O)[O-])o1	VCAM1 TNFa inh 74 (no result: HUVEC tox TNFa)
C[C@@]12CC(=O)NC1N(C(=O)c1cccc(C(F)(F)F)c1)C(c1ccccc1O)C2 (stereo partly specified)	none
CC(=O)c1cccc(NC(=O)NCc2ccccn2)c1	none (no result: HUVEC tox TNFa)
COc1ccc(C(=O)C(CN2CCCC2)c2ccccc2)cc1 (stereo unspecified)	VCAM1 TNFa inh 84
CSc1nc2nccc(-c3ccc(-c4ccccc4)cc3)n2n1	none
COc1ccc(N=c2oc3ccc(OC)cc3cc2-c2nc3ccccc3[nH]2)cc1	VCAM1 TNFa inh 50
COC(=O)c1sc2nc(-c3ccco3)ccc2c1N	none (no result: HUVEC tox TNFa, VCAM1 TNFa inh)
CCC(C)NC(=O)C1c2ccccc2C(=O)N(c2ccc(OC)cc2)C1c1ccc(OC)cc1 (stereo unspecified)	none
CCOc1ccc(NC(=O)CSc2nnc(C(C)C)n2CC)cc1	NFkB transloc pot inconclusive, HUVEC tox IL1B 94.7
CCOC(=O)Cc1csc(SCC(=O)c2c(N)n(CC(C)C)c(=O)n(C)c2=O)n1	none
Cc1nn(C)c(C)c1S(=O)(=O)N1CCC(C(=O)NCC2COc3ccccc3O2)CC1 (stereo unspecified)	NFkB transloc pot 42
COc1ccc(/C=N/NC(=O)c2csc(-n3nc(C)cc3C(F)(F)F)n2)cc1	none
Cc1ccn2c(NC(=O)c3ccco3)c(-c3ccccc3)nc2c1	VCAM1 TNFa inh 97.4
O=C(CN1C(=O)C2CCc3[nH]c4ccccc4c3C2C1=O)N1CCCC1 (stereo unspecified)	HUVEC tox TNFa 86
Cc1nc(CNS(=O)(=O)c2ccc3c(c2)OCCO3)cs1	NFkB transloc pot 59
COc1cc(C2C(C#N)=C(C)NC3=C2C(=O)c2ccccc23)cc(OC)c1OC (stereo unspecified)	VCAM1 TNFa inh 89
Cc1nnc(C)c2c(C)n(C(C)c3ccccc3)c(C)c12 (stereo unspecified)	none
O=C1CC(C(=O)N2CCN(c3ccc(F)cc3)CC2)CN1CCc1ccccc1 (stereo unspecified)	none
COc1cccc(N2CCN(C3CC(=O)N(c4ccc(F)c(Cl)c4)C3=O)CC2)c1 (stereo unspecified)	IL1B NFkB inh 96, HUVEC tox IL1B 88
COc1ccc(-n2c(SCC(=O)Nc3ccc4c(c3)OCO4)nc3c(c2=O)SCC3)cc1	none
Cc1ccc(CSc2nc3ccccc3cc2C=O)cc1	IL1B NFkB inh 36.0, VCAM1 TNFa inh 95.1, HUVEC tox IL1B 72.6
CC(C)NC(=O)COc1ccc(/C=N/NS(=O)(=O)c2ccccc2)cc1	none (no result: HUVEC tox TNFa)
CC1=CC(=C(C#N)c2nc3ccccc3s2)C=C(C)N1Cc1ccco1	none
O=C(O/N=C/C1=C(Cl)c2ccccc2CC1)c1ccc(F)cc1	none
COc1cccc(C2/C(=C(\O)c3ccc(OC)c(OC)c3)C(=O)C(=O)N2c2cc(C)on2)c1 (stereo unspecified)	none
Cc1cc(NC(=O)NC(=O)c2cccc(OC(F)(F)C(F)F)c2)n[nH]1	VCAM1 TNFa inh 91
CCOC(=O)c1c(NC(=S)NC(=O)c2ccc(Cn3cc(Cl)cn3)o2)sc2c1CCCCC2	none
O=Cc1cc2ccccc2nc1SCc1ccc(Cl)cc1	VCAM1 TNFa inh 65.9
